In PubChem BioAssay (EPA / NIEHS) one finds outcome and AC50 data, which are given here for 13 compounds.

In general, AC50 refers to the midpoint of the concentration-response curve, whichever way the signal moves.

Each structure is given as a SMILES string. Records with an inconclusive call do not appear. The source made the active and inactive calls. The calls were made as follows: active = hit-call score of the fitted dose curve at least 0.9, where 1 is the maximum; inconclusive = response in the unintended direction; inactive = score below 0.9.

Chain of human Neuropeptide Receptor Y1 (NPY1), NPY1R (gene 4886) (P25929 whole entry, looked up): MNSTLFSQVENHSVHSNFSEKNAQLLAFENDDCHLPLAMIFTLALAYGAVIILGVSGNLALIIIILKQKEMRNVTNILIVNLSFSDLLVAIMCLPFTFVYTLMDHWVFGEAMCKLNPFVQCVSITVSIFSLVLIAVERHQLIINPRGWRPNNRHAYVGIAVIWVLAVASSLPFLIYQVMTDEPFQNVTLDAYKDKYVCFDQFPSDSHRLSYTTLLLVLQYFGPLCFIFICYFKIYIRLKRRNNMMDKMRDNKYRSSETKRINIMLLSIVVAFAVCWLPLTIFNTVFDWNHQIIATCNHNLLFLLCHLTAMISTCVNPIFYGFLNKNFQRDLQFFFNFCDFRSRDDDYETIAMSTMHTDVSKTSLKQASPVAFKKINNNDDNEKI
Chain of human Orphanin, Opioid Related Nociceptin Receptor 1 (ORL1), OPRL1 (gene 4987) (P41146 whole entry, looked up): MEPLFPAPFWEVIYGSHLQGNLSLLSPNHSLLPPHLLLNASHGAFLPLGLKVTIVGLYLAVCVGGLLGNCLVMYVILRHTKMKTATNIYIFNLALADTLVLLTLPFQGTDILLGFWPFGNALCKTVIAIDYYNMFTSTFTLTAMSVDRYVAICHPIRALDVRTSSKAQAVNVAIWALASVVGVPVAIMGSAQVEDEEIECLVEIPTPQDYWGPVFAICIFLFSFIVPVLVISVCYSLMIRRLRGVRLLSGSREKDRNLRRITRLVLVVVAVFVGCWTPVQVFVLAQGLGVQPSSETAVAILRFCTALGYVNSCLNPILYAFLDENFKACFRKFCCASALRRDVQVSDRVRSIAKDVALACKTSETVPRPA
Chain of human Neurokinin, NK2 Receptor, TACR2 (gene 6865) (P21452 whole entry, looked up): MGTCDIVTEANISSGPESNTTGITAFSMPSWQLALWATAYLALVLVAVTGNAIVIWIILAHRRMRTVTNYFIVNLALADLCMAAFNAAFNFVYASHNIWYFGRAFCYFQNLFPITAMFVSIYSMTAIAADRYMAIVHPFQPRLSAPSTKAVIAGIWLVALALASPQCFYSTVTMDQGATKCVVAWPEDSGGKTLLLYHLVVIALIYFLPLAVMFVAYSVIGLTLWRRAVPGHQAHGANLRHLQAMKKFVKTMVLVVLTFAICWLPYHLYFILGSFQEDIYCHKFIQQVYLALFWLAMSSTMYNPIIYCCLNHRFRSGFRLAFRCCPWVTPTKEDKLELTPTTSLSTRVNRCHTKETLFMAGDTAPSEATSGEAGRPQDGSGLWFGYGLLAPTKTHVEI
Chain of human Opioid Receptor Delta 1 (Opiate D1), OPRD1 (gene 4985) (P41143 whole entry, looked up): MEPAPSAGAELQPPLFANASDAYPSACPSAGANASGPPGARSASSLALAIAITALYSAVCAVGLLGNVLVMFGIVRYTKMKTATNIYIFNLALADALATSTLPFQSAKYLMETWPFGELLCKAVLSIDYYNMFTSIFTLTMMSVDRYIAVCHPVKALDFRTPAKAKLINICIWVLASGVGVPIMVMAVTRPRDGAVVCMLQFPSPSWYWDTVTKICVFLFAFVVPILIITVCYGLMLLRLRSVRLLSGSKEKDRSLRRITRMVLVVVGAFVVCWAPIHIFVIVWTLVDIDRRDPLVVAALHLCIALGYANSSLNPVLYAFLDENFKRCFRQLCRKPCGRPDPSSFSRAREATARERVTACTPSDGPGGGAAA

The first assay deals with human Neuropeptide Receptor Y1 (NPY1), NPY1R (gene 4886) (UniProt P25929). The assay can be described thus: NVS_GPCR_hNPY1: NovaScreen (NVS) G Protein-Coupled Receptor Assay for human Neuropeptide Receptor Y1 (NPY1) (AID 2283276). A digest of the protocol:
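Cell-free radioligand binding using receptor extracted from SK-N-MC cells, 1 h incubation, filter-based scintillation counting. Primary screen single concentration 25 uM in duplicate; actives followed in concentration series. Loss of bound signal scored versus DMSO.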
For `Oc1cccc2cccnc12`, the compound was called inactive.

Take `CC(=O)[O][Hg][c]1ccccc1`: the concentration at half-maximal activity (AC50) is 510 nM (active).

Turning to `C=C(C)C(=O)[O][Sn]([CH2]CCC)([CH2]CCC)[CH2]CCC`, the AC50 is 1140 nM (active).

Another assay addresses human Neurokinin, NK2 Receptor, TACR2 (gene 6865) (UniProt P21452). The assay can be described thus: NVS_GPCR_hNK2: NovaScreen (NVS) G Protein-Coupled Receptor Assay for human Neurokinin, NK2 Receptor (AID 2283278).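 Also: actives reduce bound radioligand signal relative to DMSO baseline.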 The method, boiled down: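 CHO-derived membrane protein, radioligand displacement, filter scintillation read at 4 h post-dose. Single-point 25 uM in duplicate, then concentration series for actives; DMSO as negative control.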
For the compound `Oc1cccc2cccnc12`, the AC50 is 4960 nM (active).

Take `CC12CC1(C)C(=O)N(c1cc(Cl)cc(Cl)c1)C2=O` (centres undefined): the compound was classed as inactive.

Consider `CC(=O)[O][Hg][c]1ccccc1`, for which the AC50 was 520 nM (active).

In the case of `COP(=S)(OC)Oc1cc(Cl)c(Cl)cc1Cl`, the result was inactive.

For the compound `Nc1ncc([N+](=O)[O-])s1`, the call was inactive.

For the compound `Nc1cccc2ccccc12`, the AC50 was 4280 nM (active).

On to `C=C(C)C(=O)[O][Sn]([CH2]CCC)([CH2]CCC)[CH2]CCC`, for which the AC50 is 977 nM (active).

`CC(C)(C)c1cc(O)ccc1O`: the AC50 is 16300 nM (active).

For the compound `COP(=S)(OC)Oc1ccc(Sc2ccc(OP(=S)(OC)OC)cc2)cc1`, the result was inactive.

Consider `CC(C)(C)CC(C)(C)c1ccc(O)cc1`, for which the AC50 is 25000 nM (active).

`COP(=S)(OC)Oc1ccc(S(=O)(=O)N(C)C)cc1`: the call was inactive.

Another assay addresses human Opioid Receptor Delta 1 (Opiate D1), OPRD1 (gene 4985) (UniProt P41143). The assay can be described thus: NVS_GPCR_hOpiate_D1: NovaScreen (NVS) G Protein-Coupled Receptor Assay for human Opioid Receptor Delta 1 (Opiate D1) (AID 2283280). A digest of the protocol:
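Radioligand displacement on membranes from CHO cells expressing the receptor, read by filter scintillation counting 1 h after dosing. Duplicate single-point screen at 25 uM, then concentration series for actives; loss of signal versus DMSO.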
For `CC(=O)[O][Hg][c]1ccccc1`, the AC50 was 848 nM (active).

`C=C(C)C(=O)[O][Sn]([CH2]CCC)([CH2]CCC)[CH2]CCC`: the AC50 was 761 nM (active).

With `CC(C)(C)CC(C)(C)c1ccc(O)cc1`, the AC50 is 8280 nM (active).

For `O=C(O)C(F)(F)C(F)(F)C(F)(F)C(F)(F)C(F)(F)C(F)(F)C(F)(F)C(F)(F)C(F)(F)C(F)(F)F`, the AC50 is 10700 nM (active).

Another assay deals with human Purinergic Receptor P2Y, P2RY1 (gene 5028) (UniProt P47900). The experiment in a line: NVS_GPCR_hPY2: NovaScreen (NVS) G Protein-Coupled Receptor Assay for human Purinergic Receptor P2Y (AID 2283281). The method, boiled down: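 Cell-free radioligand binding using U937-derived protein, 1 h after dosing, filter-based scintillation counting. Screened in duplicate at 25 uM; actives rerun as concentration-response up to 50 uM; loss of signal versus DMSO.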
Chain of human Purinergic Receptor P2Y, P2RY1 (gene 5028) (P47900 whole entry, looked up): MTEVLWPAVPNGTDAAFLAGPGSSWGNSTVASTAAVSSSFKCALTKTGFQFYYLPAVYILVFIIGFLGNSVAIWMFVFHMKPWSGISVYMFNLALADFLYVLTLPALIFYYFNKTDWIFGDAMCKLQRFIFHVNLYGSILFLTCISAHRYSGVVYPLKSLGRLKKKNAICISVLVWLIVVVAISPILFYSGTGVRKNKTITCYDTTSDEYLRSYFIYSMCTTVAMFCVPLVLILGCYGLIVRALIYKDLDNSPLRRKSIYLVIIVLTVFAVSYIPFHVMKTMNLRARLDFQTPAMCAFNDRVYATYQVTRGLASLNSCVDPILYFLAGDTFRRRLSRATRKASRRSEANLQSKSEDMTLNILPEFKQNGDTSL
As for `CC(=O)[O][Hg][c]1ccccc1`, the AC50 was 5960 nM (active).

Regarding `COP(=S)(OC)Oc1ccc(Sc2ccc(OP(=S)(OC)OC)cc2)cc1`, the call was inactive.

Regarding `CC(C)(C)CC(C)(C)c1ccc(O)cc1`, the result was inactive.

In another assay the target is human Orphanin, Opioid Related Nociceptin Receptor 1 (ORL1), OPRL1 (gene 4987) (UniProt P41146). The assay can be described thus: NVS_GPCR_hORL1: NovaScreen (NVS) G Protein-Coupled Receptor Assay for human Orphanin, Opioid Related Nociceptin Receptor 1 (ORL1) (AID 2283283). A digest of the protocol:
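Filter-based radioligand displacement with receptor extracted from HEK293 cells, read 1 hour after dosing by scintillation counting. Duplicate single-point screen at 25 uM; qualifying chemicals then run in concentration-response to 50 uM, analysed relative to DMSO.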
Take `CC(=O)[O][Hg][c]1ccccc1`: the AC50 was 473 nM (active).

For the compound `C=C(C)C(=O)[O][Sn]([CH2]CCC)([CH2]CCC)[CH2]CCC`, the AC50 was 1390 nM (active).

Turning to `Clc1ccc(C2(Cn3cncn3)CC(Br)CO2)c(Cl)c1` (centres undefined), the compound was called inactive.
